Source: PubChem BioAssay AID1159580 (chemical genetic matrix, 2015)
The campaign covered roughly 5,500 compounds. About 2,000 (36%) were called active. About 18% were inconclusive and are not listed. Cut-off read from the data, not from the text of the source: active = normalized growth mostly below about 0.91 (no sharp cut-off); inconclusive = no clear call, values can overlap the other calls; inactive = mostly above about 0.92. This is one part of the list.

Assay: chemical genetic growth profiling, strain panel (AID 1159580);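 note: tested at 20 µM; growth read once vehicle control cultures reached saturation at 30 °C; 1 = growth at the plate median or of vehicle wells; lower values mean less growth of the strain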
Conditions: growth OD

Measured: normalized growth

CC(=O)O[C@H]1C[C@@H](O)C(C)(C)C2C[C@@H](OC(C)=O)[C@]3(C)C(CC[C@@]4(C)[C@H](c5ccoc5)OC(=O)C5OC543)[C@]21C (stereo partly specified)
inactive: S. cerevisiae deletion strains, locus YJL187C, strain SWE1, hits give low values 0.996 | S. cerevisiae deletion strains, locus YJR066W, strain TOR1, hits give low values 0.928 | S. cerevisiae deletion strains, locus YKL009W, strain mrt4, hits give low values 0.954 | S. cerevisiae deletion strains, locus YKL068W, hits give low values 0.976 | S. cerevisiae deletion strains, locus YKL085W, strain MDH1 (second series), hits give low values 0.974 | S. cerevisiae deletion strains, locus YKL085W, strain MDH1, hits give low values 0.974 | S. cerevisiae deletion strains, locus YKL160W, strain elf1, hits give low values 1.01 | S. cerevisiae deletion strains, locus YKR001C, strain vps1, hits give low values 0.983 | S. cerevisiae deletion strains, locus YKR026C, strain gcn3, hits give low values 1.01 | S. cerevisiae deletion strains, locus YKR091W, strain srl3, hits give low values 1.01 | S. cerevisiae deletion strains, locus YLL001W, strain dnm1, hits give low values 0.998 | S. cerevisiae deletion strains, locus YLL026W, hits give low values 1.01 | S. cerevisiae deletion strains, locus YLL041C, strain sdh2, hits give low values 0.999 | S. cerevisiae deletion strains, locus YLR027C, strain aat2, hits give low values 1.01 | S. cerevisiae deletion strains, locus YLR039C, strain RIC1, hits give low values 1.04 | S. cerevisiae deletion strains, locus YLR058C, strain SHM2, hits give low values 0.967 | S. cerevisiae deletion strains, locus YLR102C, strain apc9, hits give low values 0.984 | S. cerevisiae deletion strains, locus YLR113W, strain HOG1, hits give low values 1.02 | S. cerevisiae deletion strains, locus YLR221C, strain rsa3, hits give low values 1.01 | S. cerevisiae deletion strains, locus YLR258W, strain gsy2, hits give low values 1 | S. cerevisiae deletion strains, locus YLR262C, strain YPT6 (second series), hits give low values 1.01 | S. cerevisiae deletion strains, locus YLR262C, strain YPT6, hits give low values 1.02 | S. cerevisiae deletion strains, locus YLR268W, strain sec22, hits give low values 0.977 | S. cerevisiae deletion strains, locus YLR320W, strain mms22, hits give low values 1.02 | S. cerevisiae deletion strains, locus YLR330W, strain CHS5, hits give low values 0.992 | S. cerevisiae deletion strains, locus YLR342W, strain FKS1 (second series), hits give low values 0.988 | S. cerevisiae deletion strains, locus YLR342W, strain FKS1, hits give low values 1.01 | S. cerevisiae deletion strains, locus YLR357W, strain rsc2, hits give low values 1.04 | S. cerevisiae deletion strains, locus YLR370C, strain arc18, hits give low values 0.999 | S. cerevisiae deletion strains, locus YLR371W, strain rom2, hits give low values 0.988 | S. cerevisiae deletion strains, locus YLR384C, strain iki3, hits give low values 0.999 | S. cerevisiae deletion strains, locus YLR418C, strain cdc73, hits give low values 0.979 | S. cerevisiae deletion strains, locus YML016C, strain PPZ1, hits give low values 0.975 | S. cerevisiae deletion strains, locus YML032C, strain rad52, hits give low values 0.991 | S. cerevisiae deletion strains, locus YML120C, strain ndi1, hits give low values 1.01 | S. cerevisiae deletion strains, locus YML124C, strain tub3, hits give low values 0.986 | S. cerevisiae deletion strains, locus YMR058W, strain fet3, hits give low values 1.01 | S. cerevisiae deletion strains, locus YMR078C, strain ctf18, hits give low values 0.988 | S. cerevisiae deletion strains, locus YMR125W, strain sto1, hits give low values 1 | S. cerevisiae deletion strains, locus YMR129W, hits give low values 1.03 | S. cerevisiae deletion strains, locus YMR205C, strain PFK2, hits give low values 1.01 | S. cerevisiae deletion strains, locus YMR223W, strain ubp8, hits give low values 0.991 | S. cerevisiae deletion strains, locus YMR231W, strain pep5, hits give low values 0.988 | S. cerevisiae deletion strains, locus YMR307W, strain GAS1, hits give low values 0.964 | S. cerevisiae deletion strains, locus YNL067W, strain RPL9B, hits give low values 1.02 | S. cerevisiae deletion strains, locus YNL071W, strain lat1, hits give low values 1 | S. cerevisiae deletion strains, locus YNL183C, strain NPR1, hits give low values 0.946 | S. cerevisiae deletion strains, locus YNL209W, strain ssb2, hits give low values 0.995 | S. cerevisiae deletion strains, locus YNL233W, strain BNI4, hits give low values 1 | S. cerevisiae deletion strains, locus YNL248C, strain rpa49, hits give low values 1 | S. cerevisiae deletion strains, locus YNL250W, strain rad50, hits give low values 1.02 | S. cerevisiae deletion strains, locus YNL271C, strain bni1, hits give low values 0.989 | S. cerevisiae deletion strains, locus YNL298W, strain CLA4, hits give low values 0.992 | S. cerevisiae deletion strains, locus YNL307C, strain MCK1, hits give low values 0.995 | S. cerevisiae deletion strains, locus YNL322C, strain KRE1 (second series), hits give low values 1.02 | S. cerevisiae deletion strains, locus YNR049C, strain mso1, hits give low values 0.999 | S. cerevisiae deletion strains, locus YNR052C, strain pop2, hits give low values 0.987 | S. cerevisiae deletion strains, locus YOL006C, strain TOP1, hits give low values 0.989 | S. cerevisiae deletion strains, locus YOL012C, strain htz1 0.76 | S. cerevisiae deletion strains, locus YOL147C, strain pex11, hits give low values 0.99 | S. cerevisiae deletion strains, locus YOR001W, strain rrp6, hits give low values 1.03 | S. cerevisiae deletion strains, locus YOR061W, strain CKA2, hits give low values 0.966 | S. cerevisiae deletion strains, locus YOR069W, strain VPS5, hits give low values 0.998 | S. cerevisiae deletion strains, locus YOR070C, strain gyp1, hits give low values 1.01 | S. cerevisiae deletion strains, locus YOR080W, strain dia2, hits give low values 0.998 | S. cerevisiae deletion strains, locus YOR083W, strain WHI5, hits give low values 1.01 | S. cerevisiae deletion strains, locus YOR106W, strain vam3, hits give low values 1 | S. cerevisiae deletion strains, locus YOR136W, strain idh2, hits give low values 0.979 | S. cerevisiae deletion strains, locus YOR144C, strain elg1, hits give low values 0.989 | S. cerevisiae deletion strains, locus YOR184W, strain ser1, hits give low values 0.967 | S. cerevisiae deletion strains, locus YOR231W, strain MKK1, hits give low values 0.984 | S. cerevisiae deletion strains, locus YOR265W, strain rbl2, hits give low values 1 | S. cerevisiae deletion strains, locus YOR270C, strain vph1, hits give low values 0.967 | S. cerevisiae deletion strains, locus YOR290C, strain snf2, hits give low values 1 | S. cerevisiae deletion strains, locus YOR316C, strain cot1, hits give low values 0.989 | S. cerevisiae deletion strains, locus YPL051W, strain arl3, hits give low values 1.02 | S. cerevisiae deletion strains, locus YPL078C, strain atp4, hits give low values 0.997 | S. cerevisiae deletion strains, locus YPL106C, strain sse1, hits give low values 1.02 | S. cerevisiae deletion strains, locus YPL240C, strain hsp82, hits give low values 1.01 | S. cerevisiae deletion strains, locus YPL256C, strain CLN2, hits give low values 0.944 | S. cerevisiae deletion strains, locus YPR119W, strain clb2, hits give low values 0.985 | S. cerevisiae deletion strains, locus YPR141C, strain kar3, hits give low values 0.986 | S. cerevisiae deletion strains, locus YPR163C, strain tif3, hits give low values 0.982 | S. cerevisiae deletion strains, locus YPR167C, strain met16, hits give low values 0.987 | S. cerevisiae deletion strains, strain wtn01, hits give low values 0.968 | S. cerevisiae strains, strain wild type, hits give low values 0.988
